Screening results from PubChem.
dFosB act – activators of delta FosB homodimer, primary screen, biochemical, fluorescence polarization, TAMRA-CDK5 oligo, single point. purified delta FosB; percent of positive-control signal above neutral wells. activation, % at 25 µM. actives 0.99% (n = 340,000). AID 493131, 2011;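 active = mean activation above about 17%, with every replicate also reaching it, limit read from the data, passing the limit was not always enough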
MEKK2 mut-MEK5 – MEK5 binding signal on mutant MEKK2 PB1, primary screen, biochemical, multiplex bead flow cytometry, Alexa488-MEK5. percent response, % at 10 µM. Alexa488-MEK5 binding to MEKK2 mutant. actives 0.35% (n = 290,000); in the data active = percent response above about 24%, passing the limit was not always enough
MEKK2wt PB1 HTS – modulators of MEK5 binding to wildtype MEKK2, primary screen, biochemical, multiplex bead flow cytometry, Alexa488-MEK5 | Mitogen-activated protein kinase kinase kinase 2 (Homo sapiens), Q9Y2U5 | Alexa488-MEK5 binding to MEKK2 WT; actives lie on both sides | binding response (% of control), % at 10 µM | actives 1.1% (n = 290,000) | AID 1531, 2009; in the data active = binding response below about 67% or above about 130%
DNA FID counter – compounds displacing fluorescent DNA intercalator, primary screen, artefact control for HCV NS3 helicase inhibitor project, biochemical, FID fluorescence. DNA fluorescent intercalator displacement. inhibition, % at 7.9 µM. actives 0.17% (n = 290,000). AID 1845, 2009; in the data active = inhibition above about 37%;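 note: 0% = vehicle and 100% = reference compound; higher means more ethidium bromide displaced from hairpin DNA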
MEKK3 PB1 HTS – modulators of MEKK3-MEK5 PB1 binding, primary screen, biochemical, wildtype MEKK3, multiplex bead flow cytometry, Alexa488-MEK5. Mitogen-activated protein kinase kinase kinase 3 (Homo sapiens), Q99759. binding response (% of control), % at 10 µM. actives 1.4% (n = 290,000). bead-based flow cytometry, Alexa488-MEK5 binding to MEKK3; actives lie on both sides; 0 = blocked by unlabeled MEK5, 100 = vehicle;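 active = binding response more than 3 SD above or below the average of its plate-row segment, actives on both sides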;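 note: Alexa488 bead fluorescence after subtracting the streptavidin-only scavenger bead signal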
Target sequence (Q99759 whole entry, looked up): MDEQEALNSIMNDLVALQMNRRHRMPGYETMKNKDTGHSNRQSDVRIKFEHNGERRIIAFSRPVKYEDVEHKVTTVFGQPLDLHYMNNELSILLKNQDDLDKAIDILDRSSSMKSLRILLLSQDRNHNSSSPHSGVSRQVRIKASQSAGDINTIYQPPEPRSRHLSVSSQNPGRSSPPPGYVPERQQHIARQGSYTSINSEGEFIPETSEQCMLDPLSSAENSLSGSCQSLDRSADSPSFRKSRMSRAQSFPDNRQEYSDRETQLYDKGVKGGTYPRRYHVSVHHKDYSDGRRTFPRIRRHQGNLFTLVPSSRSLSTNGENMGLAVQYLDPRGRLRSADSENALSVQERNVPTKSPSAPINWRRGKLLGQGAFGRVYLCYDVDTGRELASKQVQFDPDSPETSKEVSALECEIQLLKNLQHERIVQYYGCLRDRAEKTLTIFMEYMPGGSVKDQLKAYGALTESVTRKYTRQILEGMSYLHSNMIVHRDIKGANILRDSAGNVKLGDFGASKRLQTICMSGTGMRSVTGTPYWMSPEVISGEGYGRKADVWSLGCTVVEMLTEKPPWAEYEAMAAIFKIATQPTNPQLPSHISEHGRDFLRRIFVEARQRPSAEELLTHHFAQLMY
MEKK2wt confirm – modulators of MEK5 binding to wildtype MEKK2, confirmation, biochemical, single concentration, multiplex bead flow cytometry; Alexa488-MEK5 binding to MEKK2 WT; actives lie on both sides; binding response (% of control), % at 10 µM; AID 1892, 2009; shares compounds with MEKK3 PB1 HTS; actives 2.4% (n = 5,900); in the data active = binding response below about 16% or above about 210%; inactive = in between
MEKK2mut confirm – mutant MEKK2 PB1-MEK5 binding signal retest – biochemical, single concentration, multiplex bead flow cytometry, confirmation; Alexa488-MEK5 binding to MEKK2 mutant; percent response, % at 10 µM; actives 2% (n = 5,900); shares compounds with MEKK3 PB1 HTS; in the data active = percent response mostly above about 71%, no sharp cut-off; inactive = mostly below about 38%;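 note: higher means compound restores mutant binding toward wildtype level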
MEKK3-MEK5 inh – MEKK3 wild-type PB1 binding to MEK5, inhibitors, confirmation, biochemical, bead multiplex flow cytometry, single concentration, wildtype | shares compounds with MEKK3 PB1 HTS | Alexa488-MEK5 binding to MEKK3; stronger effect = lower value | binding response (% of control), % at 10 µM | actives 1.8% (n = 5,900) | AID 1894, 2009;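 active = binding response below 72% of control, or above a set upper limit, though filed actives all read lower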;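 note: 100% = DMSO only wells and 0% = binding blocked by excess unlabeled MEK5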
Numbers without * were called inactive; u = inconclusive; x = not tested or not shown; ! = a repeat was not active; [ ] = remark or other dose. This is a sample that favours compounds with a hit; in the whole collection about 2.9% have one here.

SMILES	dFosB act	MEKK2 mut-MEK5	MEKK2wt PB1 HTS	DNA FID counter	MEKK3 PB1 HTS	MEKK2wt confirm	MEKK2mut confirm	MEKK3-MEK5 inh
COc1cccc(/C(C)=N/NC(=O)c2cc(-c3cccnc3)nc3ccccc23)c1	-11.5	-1.0	104.0	-9.9	129.0*	102.0	1.0	104.0
O=C(COc1ccccc1-c1ccccc1)NCc1cccc(Cl)c1	-12.3	27.0	147.0*	-20.0	111.0	99.0	-6.0	99.0
Cc1c(/C=N\NC(=O)C2COc3ccccc3O2)c2ccccc2n1C (stereo unspecified)	-9.9	15.0	26.0*[inhibitor]	-5.2	96.0	101.0	9.0	102.0
CN(C)c1ccc(C=c2c3cc([N+](=O)[O-])ccc3n3c2cc(-c2ccccc2)[n+]3C)cc1	14.1	x	x	x	x	x	x	x
COc1ccccc1N1C(=O)N(CC(=O)C(C)(C)C)c2ccccc2S1(=O)=O	3.7	-2.0	101.0	-9.7	98.0	x	x	x
CCN(C(=O)COC(=O)c1cnc(C)cn1)c1c(N)n(Cc2ccccc2)c(=O)[nH]c1=O	-1.7	x	x	x	x	x	x	x
Cc1cccc2sc(N(CCN(C)C)C(=O)c3cc(Cl)sc3Cl)nc12	-2.5	1.0	109.0	-0.1	112.0	x	x	x
O=C(Cn1c2c(c(=O)n3ncnc13)CCC2)N/N=C/c1ccc(Cl)cc1	-5.9	-19.0	54.0	-15.4	48.0*[inhibitor]	97.0	-2.0	97.0
Cc1cc(C)n2nc(SCC(=O)NCc3ccco3)nc2n1	-0.5	-7.0	87.0	0.9	77.0*[inhibitor]	104.0	3.0	101.0
C(=N\NC1=Nc2cccc3cccc1c23)/c1ccccc1	9.2	1.0	92.0	-5.4	101.0	x	x	x
CN1CCN(CCCNC(=O)c2ccc(Cn3c(=S)[nH]c4ccc(Br)cc4c3=O)cc2)CC1	-6.1	-1.0	108.0	14.0	103.0	x	x	x
CCOC(=O)c1c(C)n(C)c2ccc(OC(=O)c3ccc([N+](=O)[O-])cc3)cc12	0.7	-1.0	103.0	-13.6	138.0*	102.0	3.0	103.0
CCN1/C(=C/C(C)=C/c2sc3ccccc3[n+]2CC)Sc2ccccc21	507.4*	-46.0	1.0*[inhibitor]	-35.5	25.0*[inhibitor]	2.0*[inhibitor]	-39.0	44.0*
C=Cc1c(C)c2cc3[nH]c(cc4nc(cc5nc(cc1[nH]2)C(C)=C5CCC(=O)O)C(CCC(=O)O)=C4C)c(C)c3C=C	-12.1	-8.0	60.0*[inhibitor]	x	88.0	69.0	-13.0	98.0
CC(C)NC(=O)C(=O)Nc1cc2c3c(c1)C(C)C(=O)N3CCC2 (stereo unspecified)	-6.4	2.0	102.0	-17.4	102.0	x	x	x
Cc1cc(-c2csc(N)n2)c(C)n1CCc1ccccc1	u	7.0	56.0*[inhibitor]	-7.6	94.0	103.0	0.0	93.0
COc1ccc(NC(=O)Cn2c(=O)oc3cc(S(=O)(=O)N4CCCC4)ccc32)cc1	2.3	5.0	110.0	-15.6	100.0	x	x	x
O=C(N/C(=C\c1cccs1)C(=O)N1CCOCC1)c1ccco1	-0.6	-3.0	96.0	-1.4	100.0	x	x	x
O=C1CC(N2CCN(S(=O)(=O)c3cccc(C(F)(F)F)c3)CC2)C(=O)N1Cc1ccccc1 (stereo unspecified)	-5.8	0.0	104.0	-25.9	104.0	x	x	x
CC(=O)Nc1ccc(/C(C)=N/Nc2nc(Nc3ccccc3)nc(N3CCOCC3)n2)cc1	-14.1	2.0	107.0	-17.0	102.0	x	x	x
COc1ccc(Cl)cc1NC(=S)NCCCN1CCCC1=O	-4.6	-14.0	63.0	-13.9	46.0*[inhibitor]	99.0	2.0	98.0
CC(=O)c1c(C)[nH]c(C(=O)COC(=O)C2(C)CC2(Cl)Cl)c1C (stereo unspecified)	-16.0	x	x	x	x	x	x	x
CCOc1cc(NC(=O)c2cnccn2)c(OCC)cc1NC(=O)c1cccc(F)c1	x	-15.0	83.0	3.5	96.0	x	x	x
O=C(Cn1cc(/C=N/NC(=O)c2cccc3ccccc23)c2ccccc21)Nc1ccc(F)cc1	-4.6	-14.0	38.0*[inhibitor]	-4.0	38.0*[inhibitor]	100.0	-5.0	100.0
COc1ccccc1C1C(C#N)=C(N)N(c2cccnc2)C2=C1C(=O)CC(C)(C)C2 (stereo unspecified)	-4.1	4.0	112.0	-12.2	115.0	x	x	x
SMILES	dFosB act	MEKK2 mut-MEK5	MEKK2wt PB1 HTS	DNA FID counter	MEKK3 PB1 HTS	MEKK2wt confirm	MEKK2mut confirm	MEKK3-MEK5 inh
CCCCN(C)CCNC(=O)c1cc2c(-c3cccc(OC)c3)nn(C)c2s1	-44.9	9.0	115.0	17.5	90.0	x	x	x
Cc1ccc(NC(=O)c2c3c(nc4ccccc24)CCC3)cc1	-9.2	-2.0	84.0	-8.5	72.0*[inhibitor]	107.0	5.0	103.0
CCCc1nnc(NC(=O)CCS(=O)(=O)c2ccccc2)s1	-1.5	-3.0	103.0	-10.2	102.0	x	x	x
O=C(NC12CC3CC(CC(C3)C1)C2)C1CC(=O)N(c2ccccc2)C1 (stereo unspecified)	-1.1	25.0*	100.0	-18.3	107.0	99.0	-3.0	99.0
COc1ccccc1C(CCNCc1ccccc1)c1ccc(OC(C)C)cc1 (stereo unspecified)	-1.1	24.0*	158.0*	36.1	110.0	148.0	30.0	108.0
Cc1cc(-c2ccccc2)nc(=O)[nH]1	-4.7	3.0	117.0	-4.6	130.0*	102.0	7.0	106.0
CNC(=S)NCc1ccc(OC)cc1	-0.2	-1.0	94.0	1.0	55.0*[inhibitor]	104.0	-1.0	101.0
CCOC(=O)c1ccc(NC(=O)CNC(=O)C23CC4CC(CC(C4)C2)C3)cc1	-0.5	4.0	107.0	-22.0	109.0	x	x	x
CCS(=O)(=O)n1nc(-c2ccco2)nc1N	-1.6	0.0	102.0	-4.8	111.0	x	x	x
COc1ccc(CCNC(=O)c2cccc(S(=O)(=O)NC(C)c3ccccc3)c2)cc1 (stereo unspecified)	-2.5	x	x	x	x	x	x	x
Cc1cc(N/N=C/c2ccc(N(C)C)cc2)nc(NCc2ccccc2)n1	7.6	75.0*	229.0*	2.3	103.0	247.0*	89.0*	117.0
O=C(Cc1ccc2c(c1)CCCC2)Nc1ccccc1Br	-3.0	-25.0	58.0	-10.9	43.0*[inhibitor]	108.0	6.0	106.0
CCc1cccc2c(N=O)c(O)[nH]c12	1.3	0.0	110.0	-1.8	136.0*	108.0	8.0	105.0
O=C(Nc1ccc(C(=O)N2CCCC2)cc1)c1ccc(F)cc1Cl	-8.1	9.0	106.0	-18.8	102.0	x	x	x
